Measured values as given in PubChem BioAssay (NCI).
Compounds without any hit were thinned out: in the full panel of roughly 83,000, 20% have a hit.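 Method: cells in 96-well plates; compound added at one concentration; 48 h incubation; percent growth measured; values under 10 scored active.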 A number with no mark means an inactive call. The source made the active and inactive calls.

Tests used:
Assay in all cases: NCI-60 one-dose screen, 48 h (100 = growth as untreated, 0 = no growth, -100 = all killed)
Details in all cases: 10 µM unless noted
HCT-15 colon = system: HCT-15 colon
SNB-75 CNS = system: SNB-75 CNS
SNB-19 CNS = system: SNB-19 CNS
U251 CNS = system: U251 CNS
PC-3 prostate = system: PC-3 prostate
SK-MEL-5 melanoma = system: SK-MEL-5 melanoma
UACC-62 melanoma = system: UACC-62 melanoma
LOX IMVI melanoma = system: LOX IMVI melanoma
SK-MEL-28 melanoma = system: SK-MEL-28 melanoma
SK-MEL-2 melanoma = system: SK-MEL-2 melanoma
EKVX NSCLC = system: EKVX NSCLC
SN12C renal = system: SN12C renal
UO-31 renal = system: UO-31 renal
TK-10 renal = system: TK-10 renal
ACHN renal = system: ACHN renal
CAKI-1 renal = system: CAKI-1 renal
A498 renal = system: A498 renal
CCRF-CEM leukemia = system: CCRF-CEM leukemia
MOLT-4 leukemia = system: MOLT-4 leukemia

SMILES | growth (HCT-15 colon) | growth (SNB-75 CNS) | growth (SNB-19 CNS) | growth (U251 CNS) | growth (PC-3 prostate) | growth (SK-MEL-5 melanoma) | growth (UACC-62 melanoma) | growth (LOX IMVI melanoma) | growth (SK-MEL-28 melanoma) | growth (SK-MEL-2 melanoma) | growth (EKVX NSCLC) | growth (SN12C renal) | growth (UO-31 renal) | growth (TK-10 renal) | growth (ACHN renal) | growth (CAKI-1 renal) | growth (A498 renal) | growth (CCRF-CEM leukemia) | growth (MOLT-4 leukemia)
CCN(CC)CCCNc1cccc2c(C)cc(OC)nc12 | 94.9% | 76.8% | 94.9% | 94.3% | 75.1% | 91.3% | 85.3% | 105% | 103% | 97.4% | 114% | 88.4% | 56.9% | 96.3% | 91.6% | 96.8% | 70.3% | 102% | 78.7%
Cc1cc2nc3c(=O)[nH]c(=O)nc-3n(CC=O)c2cc1C | 106% | 89.3% | 99.8% | 103% | 122% | 98.6% | 92.2% | 101% | 117% |  | 95.6% | 97.7% | 106% | 111% | 105% | 64.8% | 116% | 160% | 109%
CC1=C(O)C(=O)C(c2c(C)cc(C)c(Br)c2C)=C(O)C1=O | 35.5% | 59.6% | 63.9% | 65.8% | 84.5% | 57.4% | 40.7% | 35.7% | 73.5% | 81.6% | 81.8% | 55% | 83.7% | 73.6% | 54% | 50.2% | 64.1% | 43.1% | 54.6%
CC(C)NC(=O)OCC#CCOC(=O)NC(C)C | 108% | 89.5% | 97.5% | 99.5% | 97% | 106% | 99.6% | 104% | 104% |  |  | 102% | 79.8% | 99.3% | 108% | 91.7% | 104% | 103% | 101%
CCN(CC)Cc1cc(Nc2nc(NC3CCC(N(C)C)CC3)c3ccccc3n2)ccc1OC (stereo unspecified) | 94.7% | 72.3% | 89.4% | 50.5% | 62.6% | 45.7% |  | 33.7% | 20.6% | 116% | 89% | 71.5% |  | 105% | 90.8% | 102% | 119% | 66.1% | 48.2%
CCOc1cccc(/C=N/NC(=O)Cc2ccc(Nc3ccnc(C(F)(F)F)c3)cc2)c1O | 17.3% | 39.4% | 28% | 20.6% | 50% | -36% (active) | -5.55% (active) | 2.43% (active) | 60.6% |  | 20.4% | 43% | 3.59% (active) | 47.1% | 6.94% (active) | 36.8% | 91.9% | -21.7% (active) | 40.6%
Cc1c(-c2ccc(-c3ccccc3F)cc2)nc2ccc(F)cc2c1C(=O)O | 29% | 60.9% | 41% | 31.9% | 33.2% | 40.4% | 39.5% | 9.11% (active) |  | 101% | 55% | 47.6% | 35.8% | 56% | 36.5% | 25.9% |  | 27.9% | 2.49% (active)
COc1ccc2c(c1)CCCC21C(=O)Nc2ccccc21 (stereo unspecified) | 97.2% | 101% | 105% | 99.3% | 104% | 103% | 106% | 98% | 111% | 96% | 104% | 101% | 82.4% | 95.4% | 105% | 103% | 99.7% | 97.9% | 76.2%
CCCCn1cnc(-c2cc(-c3ccccc3)cc(C(F)(F)F)c2)n1 | 104% | 98.9% |  | 97.7% | 82.7% | 101% | 90.3% | 105% | 109% |  |  | 98.2% | 87.9% | 102% | 106% | 91.5% |  | 97.1% | 88.8%
Cc1ccc(Nc2nc(NCCO)c3ccccc3n2)cc1C | 15.6% | 39.6% | 57% | 15.1% | 35.7% | -18.6% (active) | 35.7% | 8.62% (active) | 52.5% |  |  | 21.5% | 24.6% | 38.5% | 33.1% | 2.38% (active) |  | 8.3% (active) | 24.1%
CNCc1ccccc1CN(CC(=O)Nc1ccc2c(c1)CC1(C2)C(=O)Nc2ncccc21)C(=O)C(C)(C)C (stereo unspecified) | 111% | 83.2% | 103% | 103% | 98% | 103% | 99.8% | 97.4% |  | 104% | 100% | 103% | 88.1% | 103% | 107% | 91.6% |  | 116% | 103%
Cn1nc(C(F)(F)F)cc1-c1cc(Cl)c(OCc2ccc(Cl)cc2)c(-c2ccc(Cl)c(C(F)(F)F)c2)c1O | 6.63% (active) | -8.74% (active) | 17.4% | 8.94% (active) | 7.86% (active) | -53.3% (active) | 4.43% (active) | 12.4% | 13.7% | -33.8% (active) | 4.62% (active) | 5.76% (active) | 0.656% (active) | 2.92% (active) | -11.4% (active) | -19.2% (active) | -41.9% (active) | 9.85% (active) | -14.2% (active)
